For 35 compounds, cell number results are on record in the supplement of paper PMC7156485.

± gives the standard deviation of the averaged measurements.
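Also: TDF denotes transformed human dermal fibroblasts of mesenchymal origin.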

The subject of the first experiment is HCC1569. Put plainly: cell number relative to DMSO (% of DMSO); higher = more cells (less growth inhibition / toxicity). Conditions: concentration: 10 µM; 24 h. In outline: (§1)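 For HCC1569 and TDF cells, compounds at 10 µM were applied for 24 h at 37 °C in triplicate in 384-well plates. Cells were fixed in 3.7% formaldehyde, stained for H1.0 and with DAPI, and imaged at ×10 over six fields per well. The endpoint, H1.0 nuclear intensity or cell number, is shown as percent of the plate control using the median of replicates. Positional effects were smoothed for HCC1569 only.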
`O=C(O)c1ccc(O)c2ncccc12` [8-hydroxy-5-quinolinecarboxylic acid]: the cell number came to 102.
Take `O=C1C(=O)c2ccccc2C(O)=C1C1CCC(c2ccc(Cl)cc2)CC1` (stereo not given) [Atovaquone]: the cell number was 100.
On the same count and under the same terms, to `CN(C)CC=C(c1ccc(Br)cc1)c1cccnc1.Cl.Cl` [Zimelidine dihydrochloride] belongs 99; to `Cl.O.O=C(O)CN(CCN(CC(=O)O)Cc1ccccc1O)Cc1ccccc1O`, 105.

Another experiment has as its system TDF. Described as above. Conditions: concentration: 10 µM; 24 h. Summed up: as §1
In the case of `CC1(C)OC2CC3C4CC(F)C5=CC(=O)C=CC5(C)C4(F)C(O)CC3(C)C2(C(=O)CO)O1` (stereo not given) [Fluocinolone acetonide], the cell number came out at 96.3.
Take `COC(=O)c1c(-c2cc(OC)c(OC)c(OC)c2)c2ccc(OCc3ccccn3)cc2c(=O)n1-c1ccc(N)cc1.O=S(=O)(O)O`: the cell number was 113.
As for `CN(C)C(=O)Nc1cccc(-c2ccc(N(C)C)cc2)c1` [3-(4'-(dimethylamino)-[1,1'-biphenyl]-3-yl)-1,1-dimethylurea], the cell number worked out at 101.
Same read-out and setting: to `CC(=O)OCC(=O)[C@@]1(O)CC[C@H]2[C@@H]3CCC4=CC(=O)C=C[C@]4(C)[C@H]3[C@@H](O)C[C@@]21C` belongs 103.
`COc1ccc(S(=O)(=O)N(CCO)c2ccccc2CN(C)CC=Cc2ccc(Cl)cc2)cc1` yielded a cell number of 86.7.
Compound `Cn1cc(C2=C(c3cn(CCCSC(=N)N)c4ccccc34)C(=O)NC2=O)c2ccccc21` came in with a cell number of 21.3.
In turn, `OCC1OC(O)C(Cl)C(O)C1O` [2-Chloro-2-deoxy-D-glucose] registered a cell number of 101.
`CCCCCCCCCCCCCCCCCCCCCC(=O)O` [Docosanoic acid] returned a cell number of 104.
The same measure, in the same setting: under `CCOC(=O)CCNc1cc(N2CCc3ccccc3CC2)nc(-c2ccccn2)n1` stands 20.8; under `Br.Br.N=C(N)SCCc1ccc(CCSC(=N)N)cc1` [1,4-PBIT dihydrobromide], 101.
As for `NC(=O)c1ccc2[nH]ccc2c1`, the cell number was determined as 97.1.
Take `CC12CCc3occc3C1CCC13CC(=O)C(CCC12)C3` (stereo not given) [16-Oxocafestol]: the cell number was 97.5.
Take `O=C1NC(=O)C(c2c[nH]c3ccccc23)=C1c1c[nH]c2ccccc12` [Bisindolylmaleimide IV]: the cell number stood at 119.
Consider `Cc1cccc(-c2[nH]c(C(C)(C)C)nc2-c2ccc3c(c2)OCO3)n1.Cl` [TGF-b RI Inhibitor III], for which the cell number turned out to be 84.
In turn, `COc1ccc(-c2ccc(N)[n+](CCCC(=O)O)n2)cc1.[Br-]` came in with a cell number of 97.9.
`COc1ccc(C2CC(=O)c3c(O)cc(O)cc3O2)cc1O` (stereo not given) [Hesperitine]: the cell number came out at 101.
On the same count and under the same terms, under `CC(=O)NC(CSCC=C(C)CCC=C(C)C)C(=O)O` (stereo not given) stands 101; under `Oc1ccc(Cn2cc[nH]c2=S)cc1` [1-(4-Hydroxybenzyl)imidazole-2-thiol], 101.
Regarding `Cc1ccc(C(=CCN2CCCC2)c2ccccn2)cc1.Cl` [Trans-triprolidine.HCl], the cell number came out at 95.5.
Consider `Cc1nc2n(c(=O)c1CCN1CCC(c3noc4cc(F)ccc34)CC1)CCCC2` [Risperidone], for which the cell number was 99.6 ± 4.
On to `Cl.O=C(CNC(=O)c1cccc(C(F)(F)F)c1)N[C@@H]1CCN(Cc2ccc(Cl)cc2)C1`, for which the cell number worked out at 96.8.
Still for that read-out and setting: to `Cl.NCc1c[nH]c(=S)n1[C@H]1CCc2c(F)cc(F)cc2C1` belongs 110; to `CCC1(O)C(=O)OCc2c1cc1n(c2=O)Cc2cc3c(CN(C)C)c(O)ccc3nc2-1.Cl` (stereo not given) [Topotecan.HCl], 17.1.
`CC(CC(c1ccccc1)c1ccccc1)NC(C)(C)C.Cl` (stereo not given) [N-(tert-butyl)-4,4-diphenyl-2-butanamine hydrochloride] came in with a cell number of 97.5.
Consider `CC(C)(N)c1ccc(-c2nc3ccccc3nc2-c2ccccc2)cc1`, for which the cell number is 95.3.
Same read-out and setting: to `CCCCCC=CC=C1C(=O)C=CC1CC=CCCCC(=O)O` (stereo not given) [15d-Prostaglandin J2] belongs 102; to `N#CC(=C(N)Sc1ccc(N)cc1)c1ccccc1C(F)(F)F` [MEK1/2 Inhibitor], 111; to `C1CCC(C(CC2CCCCN2)C2CCCCC2)CC1.O=C(O)C=CC(=O)O` (stereo not given), 5.25.
Take `CCn1c(-c2nonc2N)nc2c(C#CC(C)(C)O)ncc(OCC3CCCNC3)c21` (stereo not given): the cell number was 71.5.
`CC(=O)c1ccc(N2CCOCC2)cc1O` [DNA-PK Inhibitor III] displayed a cell number of 93.9.
On the same count and under the same terms, under `COc1ccc(C2(C#N)CCC(C(=O)O)CC2)cc1OC1CCCC1` (stereo not given) stands 99.6.
